# Where a chain is given by its changes, count along the chain named.
# Columns and labels:
# Experiment in all cases: PBM; 200 nM protein, PBS
# Conditions in all cases: dsDNA, one strand shown
# ALX4 [1] = target: ALX4 (Homo sapiens, UniProt Q9H161 200-286)
# ALX4 [2] = target: ALX4 (Homo sapiens, UniProt Q9H161 200-286, Q225E)
# PROP1 [3] = target: PROP1 (Homo sapiens, UniProt O75360 56-141)
# PROP1 [4] = target: PROP1 (Homo sapiens, UniProt O75360 56-141, R99H)
# PROP1 [5] = target: PROP1 (Homo sapiens, UniProt O75360 56-141, F88S)
# PROP1 (Homo sapiens, UniProt O75360 56-141, F88S), sequence (O75360 56-141 F88S): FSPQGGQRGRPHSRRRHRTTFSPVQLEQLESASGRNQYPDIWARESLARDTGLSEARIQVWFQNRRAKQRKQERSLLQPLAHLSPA
# PAX4 [6] = target: T1, PAX4 (Homo sapiens, UniProt O43316 9-242, R200K)
# T1 sequence: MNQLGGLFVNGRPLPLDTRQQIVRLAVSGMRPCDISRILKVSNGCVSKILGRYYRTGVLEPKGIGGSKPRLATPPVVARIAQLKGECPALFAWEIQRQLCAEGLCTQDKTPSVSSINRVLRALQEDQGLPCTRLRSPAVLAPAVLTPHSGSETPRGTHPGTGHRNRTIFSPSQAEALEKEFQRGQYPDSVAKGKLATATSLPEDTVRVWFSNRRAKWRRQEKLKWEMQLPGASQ
# PAX4 [7] = target: T2, PAX4 (Homo sapiens, UniProt O43316 9-242)
# T2 sequence: T1 sequence with K192R
# ALX1 [8] = target: ALX1 (Homo sapiens, UniProt Q15699 118-204, L144V)
# ALX1 (Homo sapiens, UniProt Q15699 118-204, L144V), sequence (Q15699 118-204 L144V): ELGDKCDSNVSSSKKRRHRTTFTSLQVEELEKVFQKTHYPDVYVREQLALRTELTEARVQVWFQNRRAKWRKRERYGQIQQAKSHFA
# ALX1 [9] = target: ALX1 (Homo sapiens, UniProt Q15699 118-204, L144R)
# ALX1 (Homo sapiens, UniProt Q15699 118-204, L144R), sequence (Q15699 118-204 L144R): as the sequence (Q15699 118-204 L144V) above, with V27R counted along it
# ALX1 [10] = target: ALX1 (Homo sapiens, UniProt Q15699 118-204)
# ALX1 (Homo sapiens, UniProt Q15699 118-204), sequence (Q15699 118-204): as the sequence (Q15699 118-204 L144V) above, with V27L counted along it
# ALX4 (Homo sapiens, UniProt Q9H161 200-286, Q225E), sequence (Q9H161 200-286 Q225E): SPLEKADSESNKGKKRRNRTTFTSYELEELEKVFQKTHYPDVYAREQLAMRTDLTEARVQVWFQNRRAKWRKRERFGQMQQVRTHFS
# ALX4 (Homo sapiens, UniProt Q9H161 200-286), sequence (Q9H161 200-286): as the sequence (Q9H161 200-286 Q225E) above, with E26Q counted along it
# PROP1 (Homo sapiens, UniProt O75360 56-141), sequence (O75360 56-141): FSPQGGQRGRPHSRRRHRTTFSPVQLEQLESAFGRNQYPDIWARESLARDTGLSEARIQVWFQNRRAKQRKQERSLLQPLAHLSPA
# PROP1 (Homo sapiens, UniProt O75360 56-141, R99H), sequence (O75360 56-141 R99H): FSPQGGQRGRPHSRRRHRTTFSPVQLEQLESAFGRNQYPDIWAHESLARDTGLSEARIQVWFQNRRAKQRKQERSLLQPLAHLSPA
sequence,measurement,setting,value
CCATCGGA,binding signal,ALX4 [1],"8.15 upbm affinity estimate (log intensity, higher = more binding, comparable within an allelic series)"
same,binding signal,ALX4 [2],"8.29 upbm affinity estimate (log intensity, higher = more binding, comparable within an allelic series)"
ATTTTCTC,binding signal,ALX4 [1],"10.1 upbm affinity estimate (log intensity, higher = more binding, comparable within an allelic series)"
same,binding signal,ALX4 [2],"9.45 upbm affinity estimate (log intensity, higher = more binding, comparable within an allelic series)"
CGATATAA,binding signal,ALX4 [1],"10.2 upbm affinity estimate (log intensity, higher = more binding, comparable within an allelic series)"
same,binding signal,ALX4 [2],"9.67 upbm affinity estimate (log intensity, higher = more binding, comparable within an allelic series)"
CGGATGTC,binding signal,ALX4 [1],"8.26 upbm affinity estimate (log intensity, higher = more binding, comparable within an allelic series)"
same,binding signal,ALX4 [2],"8.17 upbm affinity estimate (log intensity, higher = more binding, comparable within an allelic series)"
GCAGCTCC,binding signal,ALX4 [1],"8.25 upbm affinity estimate (log intensity, higher = more binding, comparable within an allelic series)"
same,binding signal,ALX4 [2],"8.26 upbm affinity estimate (log intensity, higher = more binding, comparable within an allelic series)"
CGTAATCA,binding signal,ALX4 [1],"11.9 upbm affinity estimate (log intensity, higher = more binding, comparable within an allelic series)"
same,binding signal,ALX4 [2],"10.6 upbm affinity estimate (log intensity, higher = more binding, comparable within an allelic series)"
GGTGGCCA,binding signal,ALX4 [1],"8.06 upbm affinity estimate (log intensity, higher = more binding, comparable within an allelic series)"
same,binding signal,ALX4 [2],"8.37 upbm affinity estimate (log intensity, higher = more binding, comparable within an allelic series)"
GACGCGGC,binding signal,ALX4 [1],"8.04 upbm affinity estimate (log intensity, higher = more binding, comparable within an allelic series)"
same,binding signal,ALX4 [2],"8.07 upbm affinity estimate (log intensity, higher = more binding, comparable within an allelic series)"
GGCATGCC,binding signal,ALX4 [1],"8.37 upbm affinity estimate (log intensity, higher = more binding, comparable within an allelic series)"
same,binding signal,ALX4 [2],"8.31 upbm affinity estimate (log intensity, higher = more binding, comparable within an allelic series)"
TGCCAGCA,binding signal,ALX4 [1],"8.19 upbm affinity estimate (log intensity, higher = more binding, comparable within an allelic series)"
same,binding signal,ALX4 [2],"8.28 upbm affinity estimate (log intensity, higher = more binding, comparable within an allelic series)"
same,binding signal,PROP1 [3],"6.8 upbm affinity estimate (log intensity, higher = more binding, comparable within an allelic series)"
same,binding signal,PROP1 [4],"6.79 upbm affinity estimate (log intensity, higher = more binding, comparable within an allelic series)"
same,binding signal,PROP1 [5],"6.93 upbm affinity estimate (log intensity, higher = more binding, comparable within an allelic series)"
GTCTTAAA,binding signal,PAX4 [6],"10.3 upbm affinity estimate (log intensity, higher = more binding, comparable within an allelic series)"
same,binding signal,PAX4 [7],"10.4 upbm affinity estimate (log intensity, higher = more binding, comparable within an allelic series)"
GCAGACCC,binding signal,ALX4 [1],"7.9 upbm affinity estimate (log intensity, higher = more binding, comparable within an allelic series)"
same,binding signal,ALX4 [2],"8.2 upbm affinity estimate (log intensity, higher = more binding, comparable within an allelic series)"
ACCCTCGG,binding signal,ALX4 [1],"8.1 upbm affinity estimate (log intensity, higher = more binding, comparable within an allelic series)"
same,binding signal,ALX4 [2],"8.11 upbm affinity estimate (log intensity, higher = more binding, comparable within an allelic series)"
same,binding signal,ALX1 [8],"6.49 upbm affinity estimate (log intensity, higher = more binding, comparable within an allelic series)"
same,binding signal,ALX1 [9],"6.58 upbm affinity estimate (log intensity, higher = more binding, comparable within an allelic series)"
same,binding signal,ALX1 [10],"6.48 upbm affinity estimate (log intensity, higher = more binding, comparable within an allelic series)"
